Source: the supplement of paper PMC6853941
Unmarked numbers belong to inactive results.

System: MCF10A
Experiment: perturbation Mahalanobis distance of morphological profile vs DMSO controls (Mahalanobis distance (SD units)); higher = stronger morphological change, active = 7 or more
Settings: 72 h
Experimental: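 MCF10A cells were seeded onto drugs dispensed acoustically into 384-well plates, using one dose per drug chosen from its human peak plasma concentration, and incubated for 72 h at 37 °C. Cells were stained for DNA, tubulin and mitochondria and imaged; 78 CellProfiler features were extracted, plate-normalised and compared with DMSO wells.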

[1] = screen batch: Batch1_Mahalanobis_Distance
[2] = screen batch: Batch2_Mahalanobis_Distance

SMILES: CC1(C)C[C@@H]1C(=O)N/C(=C\CCCCSC[C@H](N)C(=O)O)C(=O)O [Cilastatin] (153.4 µM)
- perturbation Mahalanobis distance [1]: 3.43
- perturbation Mahalanobis distance [2]: 3.46

SMILES: C#C[C@]1(O)CC[C@H]2[C@@H]3CCC4=CC(=O)CC[C@@H]4[C@H]3CC[C@@]21CC [Levonorgestrel] (0.24 µM)
- perturbation Mahalanobis distance [1]: 3.22
- perturbation Mahalanobis distance [2]: 2.71

SMILES: CN1C(CCl)Nc2cc(Cl)c(S(N)(=O)=O)cc2S1(=O)=O (stereo not drawn) [Methyclothiazide] (0.5 µM)
- perturbation Mahalanobis distance [1]: 2.69
- perturbation Mahalanobis distance [2]: 2.45

SMILES: O=C(C1CCCCC1)N1CC(=O)N2CCc3ccccc3C2C1 (stereo not drawn) [Praziquantel] (3.2 µM)
- perturbation Mahalanobis distance [1]: 3.15
- perturbation Mahalanobis distance [2]: 3.64

SMILES: CCOC(=O)C(C)(C)Oc1ccc(Cl)cc1 [Clofibrate] (325.5 µM)
- perturbation Mahalanobis distance [1]: 6.08
- perturbation Mahalanobis distance [2]: 2.81

SMILES: CCCc1nc(C(C)(C)O)c(C(=O)OCc2oc(=O)oc2C)n1Cc1ccc(-c2ccccc2-c2nn[nH]n2)cc1 [Olmesartan Medoxomil] (8.1 µM)
- perturbation Mahalanobis distance [1]: 2.22
- perturbation Mahalanobis distance [2]: 1.74

SMILES: CN(C)c1nc(N(C)C)nc(N(C)C)n1 [Altretamine] (98.9 µM)
- perturbation Mahalanobis distance [1]: 2.75
- perturbation Mahalanobis distance [2]: 3.12

SMILES: OC[C@H]1O[C@@H](n2cnc3c2NC=NC[C@H]3O)C[C@@H]1O [Pentostatin] (55.9 µM)
- perturbation Mahalanobis distance [1]: 4.44
- perturbation Mahalanobis distance [2]: 3.34

SMILES: CCc1c2c(nc3ccc(OC(=O)N4CCC(N5CCCCC5)CC4)cc13)-c1cc3c(c(=O)n1C2)COC(=O)[C@]3(O)CC [Irinotecan] (16.8 µM)
- perturbation Mahalanobis distance [1]: 11.9 (active)
- perturbation Mahalanobis distance [2]: 16.6 (active)

SMILES: CCCCC(F)(F)[C@@]1(O)CC[C@H]2[C@@H](CC(=O)[C@@H]2CCCCCCC(=O)O)O1 [Lubiprostone] (64 µM)
- perturbation Mahalanobis distance [1]: 2.4
- perturbation Mahalanobis distance [2]: 2.48

SMILES: Nc1ncn([C@@H]2O[C@H](CO)[C@@H](O)[C@H]2O)c(=O)n1 [Azacitidine] (15.4 µM)
- perturbation Mahalanobis distance [1]: 14.8 (active)
- perturbation Mahalanobis distance [2]: 17.2 (active)

SMILES: CN(C)CCCN1c2ccccc2CCc2ccccc21 [Imipramine] (6.2 µM)
- perturbation Mahalanobis distance [1]: 6.2
- perturbation Mahalanobis distance [2]: 4.52

SMILES: CC(=O)/C(C#N)=C(\O)Nc1ccc(C(F)(F)F)cc1 [Teriflunomide (A77 1726)] (66.9 µM)
- perturbation Mahalanobis distance [1]: 4.02
- perturbation Mahalanobis distance [2]: 2.47

SMILES: CC/C(=C(\c1ccccc1)c1ccc(OCCN(C)C)cc1)c1ccccc1 [Tamoxifen] (6.7 µM)
- perturbation Mahalanobis distance [1]: 2.61
- perturbation Mahalanobis distance [2]: 2.63

SMILES: CN(C)CCCN1c2ccccc2Sc2ccc(C(F)(F)F)cc21 [Triflupromazine] (1.4 µM)
- perturbation Mahalanobis distance [1]: 4.75
- perturbation Mahalanobis distance [2]: 4.32

SMILES: CCCCc1oc2ccc(NS(C)(=O)=O)cc2c1C(=O)c1ccc(OCCCN(CCCC)CCCC)cc1 [Dronedarone] (1.3 µM)
- perturbation Mahalanobis distance [1]: 3.58
- perturbation Mahalanobis distance [2]: 2.07

SMILES: CCCc1nn(C)c2c(=O)[nH]c(-c3cc(S(=O)(=O)N4CCN(C)CC4)ccc3OCC)nc12 [Sildenafil] (0.53 µM)
- perturbation Mahalanobis distance [1]: 3.27
- perturbation Mahalanobis distance [2]: 4.22

SMILES: CCC(C)n1ncn(-c2ccc(N3CCN(c4ccc(OC[C@H]5CO[C@](Cn6cncn6)(c6ccc(Cl)cc6Cl)O5)cc4)CC3)cc2)c1=O (stereo partly drawn) [Itraconazole] (14.2 µM)
- perturbation Mahalanobis distance [1]: 2.19
- perturbation Mahalanobis distance [2]: 2.7

SMILES: CN(C)CC[C@@H](c1ccc(Cl)cc1)c1ccccn1 [Dexchlorpheniramine] (0.15 µM)
- perturbation Mahalanobis distance [1]: 2.03
- perturbation Mahalanobis distance [2]: 2.67

SMILES: CN(C)[C@@H]1C(O)=C(C(N)=O)C(=O)[C@@]2(O)C(O)=C3C(=O)c4c(O)cccc4[C@@](C)(O)[C@H]3C[C@@H]12 [Tetracycline] (45 µM)
- perturbation Mahalanobis distance [1]: 4.19
- perturbation Mahalanobis distance [2]: 2.42

SMILES: CCC1(c2ccccc2)NC(=O)N(C)C1=O (stereo not drawn) [Mephenytoin] (343.8 µM)
- perturbation Mahalanobis distance [1]: 3.16
- perturbation Mahalanobis distance [2]: 3.69

SMILES: CCN(CC)Cc1cc(Nc2ccnc3cc(Cl)ccc23)ccc1O [Amodiaquine] (0.7 µM)
- perturbation Mahalanobis distance [1]: 2.08
- perturbation Mahalanobis distance [2]: 2.97

SMILES: CN(CCOc1ccc(CC2SC(=O)NC2=O)cc1)c1ccccn1 (stereo not drawn) [Rosiglitazone] (4.2 µM)
- perturbation Mahalanobis distance [1]: 2.03
- perturbation Mahalanobis distance [2]: 3.13

SMILES: CN(Cc1cnc2nc(N)nc(N)c2n1)c1ccc(C(=O)N[C@@H](CCC(=O)O)C(=O)O)cc1 [Methotrexate] (0.44 µM)
- perturbation Mahalanobis distance [1]: 9.23 (active)
- perturbation Mahalanobis distance [2]: 17.5 (active)
